The campaign covered roughly 77,000 compounds. About 4,600 (6%) were called active. Roughly 1% stayed inconclusive and do not appear here. This is one part of a sample in which actives are shown more often than they occur. Unmarked numbers belong to inactive results.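 How the source made its calls: active means mean inhibition above about 93%, with at least 55% of replicates each passing it (limit read from the data, passing the limit was not always enough); inconclusive means only one of those two conditions holds; inactive means neither condition holds.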

The assay is described as follows: growth inhibition of T. cruzi in host fibroblasts – cell-based, beta-gal Tulahuen parasites, NIH3T3 host, luminescence, primary screen (AID 624255). The note with it: T. cruzi beta-gal in NIH3T3, GalScreen luminescence, 90 h; at 8.34 µM; active compounds read high.
For the compound `C[C@@H]1CN([C@@H](C)CO)C(=O)c2cc(NC(=O)Nc3cccc4ccccc34)ccc2O[C@H]1CN(C)Cc1ccc(Cl)c(Cl)c1`, the inhibition was 97.7% (active).

For the compound `CCCN(C)C[C@H]1OCCCC[C@@H](C)Oc2ccc(NC(=O)CCC(F)(F)F)cc2C(=O)N([C@H](C)CO)C[C@H]1C`, the inhibition was 67.3%. With `Cc1ccc(S(=O)(=O)Nc2ccc3c(c2)C(=O)N([C@@H](C)CO)C[C@@H](C)[C@H](CN(C)Cc2ccc(C(F)(F)F)cc2)O3)cc1`, the inhibition is 42.1%. In the case of `C[C@@H]1CCCCO[C@H](CN(C)S(=O)(=O)c2cn(C)cn2)[C@@H](C)CN([C@@H](C)CO)C(=O)c2cc(NC(=O)CCC(F)(F)F)ccc2O1`, the inhibition is 28.2%. Take `C[C@H]1CN([C@@H](C)CO)S(=O)(=O)c2ccc(C#Cc3ccccc3)cc2O[C@H]1CN(C)S(=O)(=O)c1cn(C)cn1`: the inhibition was 27.9%. The same measure for `O=C(c1ccccc1)N1CC[C@H]2[C@H](CO)Nc3ccc(-c4ccc(F)cc4)cc3[C@H]21`: 59.1%; for `C[C@@H]1CN([C@H](C)CO)S(=O)(=O)c2ccc(-c3cccc(F)c3)cc2O[C@H]1CN(C)S(=O)(=O)c1ccc(F)cc1`: 118% (active).

In the case of `C[C@H](CO)N1C[C@H](C)[C@@H](CN(C)C(=O)CCC(F)(F)F)OCCCC[C@H](C)Oc2ccc(NC(=O)C3CCCCC3)cc2C1=O`, the inhibition is 39.7%. In the case of `CO[C@H]1CN(C)C(=O)c2ccc(NS(C)(=O)=O)cc2OC[C@@H](C)N(C(=O)c2ccc3c(c2)OCO3)C[C@@H]1C`, the inhibition is 22.5%. The same measure for `Cn1cnc(S(=O)(=O)N2CCCCN3[C@@H](CO)[C@@H](c4ccc(C#CC5CCCC5)cc4)[C@@H]3C2)c1`: 54.8%. The same measure for `COCC#Cc1ccc([C@@H]2[C@@H](CO)N3CCCCN(C(=O)COC)C[C@@H]23)cc1`: 12.3%. Next, `CN1c2ccc(-c3ccccc3)cc2[C@@H]2[C@@H](CCN2C(=O)NC2CCCC2)[C@H]1CO`: 6.51%; `CCC(=O)N(C)C[C@H]1Oc2cc(C#CC3CCCC3)ccc2S(=O)(=O)N([C@H](C)CO)C[C@@H]1C`: 86.4%. With `CNC(=O)C[C@@H]1CC[C@H]2[C@@H](COc3ccc(NC(=O)NCc4ccccc4)cc3C(=O)N2C)O1`, the inhibition was -25%.

For the compound `C[C@@H]1CCCCO[C@H](CN(C)Cc2ccccc2)[C@@H](C)CN([C@H](C)CO)C(=O)c2cc(NS(=O)(=O)c3ccc(Cl)cc3)ccc2O1`, the inhibition was -26.9%.

With `CO[C@@H]1CN(C)C(=O)c2cc(NC(=O)C3CCC3)ccc2OC[C@H](C)N(Cc2nccs2)C[C@H]1C`, the inhibition is -2.54%. As for `C/C=C/c1ccc([C@H]2[C@@H](CO)N(C(=O)Cc3ccncc3)[C@@H]2CNC(C)=O)cc1`, the inhibition is 13.1%. For the compound `C[C@@H]1CCCCO[C@H](CN(C)S(=O)(=O)c2cccs2)[C@H](C)CN([C@H](C)CO)C(=O)c2cc(NC(=O)c3ccccc3)ccc2O1`, the inhibition was 88.6%. The same measure for `COc1cccc(S(=O)(=O)N[C@H]2CC[C@H](CCN)O[C@H]2CO)c1`: -31.7%. The same measure for `COCC#Cc1cnc2c(c1)C(=O)N([C@H](C)CO)C[C@@H](C)[C@@H](CN(C)C(=O)Nc1cccc(F)c1)O2`: 8.75%; for `CNC(=O)C[C@H]1CC[C@H]2[C@H](COc3ccc(NC(=O)Nc4cccc(C)c4)cc3C(=O)N2C)O1`: 12.8%. Turning to `C[C@@H]1CCCCO[C@@H](CN(C)S(C)(=O)=O)[C@H](C)CN([C@@H](C)CO)C(=O)c2cc(NS(=O)(=O)c3cccs3)ccc2O1`, the inhibition was -8.12%.

In the case of `N#C[C@@H]1[C@@H](c2ccc(C3=CCCC3)cc2)[C@@H](CO)N1C(=O)C1CCCC1`, the inhibition is 34.1%.

Consider `CC(=O)N1CCCCN2[C@H](C1)[C@@H](c1ccc(-c3ccc(F)cc3)cc1)[C@@H]2CO`, for which the inhibition is 71%. The same measure for `CC(C)c1cn(CC[C@@H]2CC[C@@H](NC(=O)C3CC3)[C@H](CO)O2)nn1`: 10.2%. Next, `O=C(C[C@@H]1CC[C@H](NC(=O)Cc2ccccn2)[C@H](CO)O1)NCCc1ccncc1`: -62.5%; `Cc1ccc(S(=O)(=O)Nc2ccc3c(c2)C(=O)N([C@H](C)CO)C[C@@H](C)[C@@H](CN(C)S(C)(=O)=O)OCCCC[C@@H](C)O3)cc1`: 29.2%; `C[C@H]1CN([C@@H](C)CO)S(=O)(=O)c2ccc(C#CCN(C)C)cc2O[C@H]1CN(C)C(=O)CN(C)C`: -25.5%. Next, `CCc1cnc(N2[C@H](C#N)[C@H](c3ccc(C4=CCCC4)cc3)[C@@H]2CO)s1`: 101% (active). On to `Cc1noc(C)c1S(=O)(=O)Nc1ccc2c(c1)C(=O)N([C@@H](C)CO)C[C@H](C)[C@@H](CN(C)C(=O)Nc1cccc3ccccc13)OCCCC[C@H](C)O2`, for which the inhibition was 104% (active).

Regarding `O=C(NC1CCCC1)[C@H]1[C@H](CO)[C@H]2Cn3c(cccc3=O)[C@H]2N1C(=O)NC1CCCC1`, the inhibition is -32.8%. For the compound `O=S(=O)(NCC[C@H]1CC[C@@H](NS(=O)(=O)c2cccc(Cl)c2)[C@@H](CO)O1)c1cccc(F)c1`, the inhibition was 11.3%. The same measure for `CCNC(=O)C[C@@H]1CC[C@H]2[C@@H](COc3ccc(NC(=O)NC(C)C)cc3C(=O)N2C)O1`: 39.8%; for `CN1CCN(C(=O)C[C@H]2CC[C@H]3[C@H](COc4ccc(NC(=O)C5CC5)cc4C(=O)N3C)O2)CC1`: 14.2%.

In the case of `C[C@@H]1CCCCO[C@H](CN(C)CC2CC2)[C@@H](C)CN([C@H](C)CO)C(=O)c2cc(NC(=O)Nc3ccc(F)cc3)ccc2O1`, the inhibition is 18.3%. `O=C(c1ccccn1)N1CC[C@@H]2[C@H]1c1cc(-c3ccccc3)ccc1N[C@@H]2CO`: the inhibition is 106% (active). In the case of `N#C[C@@H]1[C@@H](c2ccc(C3=CCCCC3)cc2)[C@@H](CO)N1C(=O)c1cccc(F)c1`, the inhibition is 5.72%. Next, `C[C@H]1CCCCO[C@@H](CN(C)Cc2ccc3c(c2)OCO3)[C@@H](C)CN([C@@H](C)CO)C(=O)c2cc(NS(=O)(=O)c3ccc(F)cc3)ccc2O1`: 73.3%; `C[C@@H]1CN([C@H](C)CO)C(=O)c2cc(NS(=O)(=O)c3ccc(Cl)cc3)ccc2O[C@@H](C)CCCCO[C@H]1CN(C)Cc1ccccc1`: 112% (active); `O=C(c1cccc(F)c1)N1CC[C@@H]2[C@@H](CO)Nc3ccc(C#Cc4cccc(F)c4)cc3[C@@H]21`: 110% (active). The same measure for `CCC(=O)NC[C@H]1[C@@H](c2ccc(C3=CCCC3)cc2)[C@@H](CO)N1C(=O)C1CC1`: 21.5%.

Regarding `COCC#Cc1ccc2c(c1)O[C@@H](CN(C)C(C)=O)[C@H](C)CN([C@H](C)CO)S2(=O)=O`, the inhibition is -30.8%. Next, `O=C(C[C@@H]1C[C@H]2c3cc(NC(=O)C4CCC4)ccc3O[C@H]2[C@@H](CO)O1)NCc1ccc2c(c1)OCO2`: 106% (active); `COc1ccc(C#Cc2ccc3c(c2)O[C@@H](CN(C)C(=O)Nc2cccc(OC)c2)[C@H](C)CN([C@H](C)CO)S3(=O)=O)cc1`: 73.3%; `C[C@H]1CN([C@@H](C)CO)C(=O)Cc2cc(NS(=O)(=O)c3ccccc3)ccc2O[C@@H]1CN(C)Cc1ccc(C(=O)Nc2ccccc2N)cc1`: 21.9%. Next, `Cc1cccc(S(=O)(=O)N2CCCCN3[C@@H](CO)[C@H](c4ccc(-c5cccnc5)cc4)[C@@H]3C2)c1`: 12.6%; `C[C@H](CO)N1C[C@H](C)[C@@H](CN(C)Cc2cccnc2)Oc2cc(C3=CCCC3)ccc2S1(=O)=O`: 93.1%; `CCC(=O)N1CCCCN2[C@H](CO)[C@@H](c3ccc(-c4cccnc4)cc3)[C@H]2C1`: 88.7%.

Take `Cc1ccccc1-c1ccc([C@H]2[C@H]3CN(S(=O)(=O)c4ccc(F)cc4)CCCCN3[C@H]2CO)cc1`: the inhibition is 111% (active). For `C[C@H](CO)N1C[C@H](C)[C@H](CN(C)C(=O)Nc2ccc(F)cc2)Oc2ncc(-c3cc4ccccc4o3)cc2C1=O`, the inhibition was 119% (active).

`C[C@H](CO)N1C[C@H](C)[C@@H](CN(C)S(=O)(=O)c2ccc(F)cc2)Oc2cc(C3=CCCC3)ccc2S1(=O)=O`: the inhibition is 114% (active). Next, `Cc1ccc(S(=O)(=O)N[C@H]2CC[C@@H](CC(=O)NCCCN(C)C)O[C@H]2CO)cc1`: -52%; `CNC(=O)C[C@H]1CC[C@@H]2[C@H](COc3ccc(NC(=O)C(C)C)cc3C(=O)N2C)O1`: -65%; `CO[C@H]1CN(C)C(=O)c2cc(NS(C)(=O)=O)ccc2OC[C@@H](C)N(C)C[C@@H]1C`: 13.7%.

Consider `O=C(Nc1ccccc1)N1CCCCN2[C@H](CO)[C@@H](c3ccc(-c4ccccc4F)cc3)[C@H]2C1`, for which the inhibition was 45.9%. Next, `O=C(Nc1ccc(-c2ccccc2)cc1)[C@@H]1[C@@H](CO)[C@@H]2Cn3c(cccc3=O)[C@H]1N2Cc1ccncc1`: 10.3%. The same measure for `CO[C@@H]1CC[C@@H]2CCOc3c(C#N)cccc3C(=O)N(C)C[C@@H](OC)[C@@H](C)C(=O)N(C)C[C@H]1O2`: 11.7%; for `O=S(=O)(Cc1ccccc1)N1CCCCN2[C@@H](CO)[C@H](c3ccc(-c4ccccc4)cc3)[C@@H]2C1`: 110% (active). For the compound `COc1cccc(S(=O)(=O)N2C[C@@H](O)COC[C@H]3O[C@H](CC(=O)N4CCCCC4)CC[C@@H]32)c1`, the inhibition is 25.3%.

With `C[C@@H]1CN([C@@H](C)CO)C(=O)c2cc(C#CC3CC3)cnc2O[C@@H]1CN(C)C(=O)Cc1ccccn1`, the inhibition was 51.4%.

For the origin of these results see PubChem BioAssay AID624255 (Broad Institute, 2012).
